Test results from PubChem BioAssay AID743263 (The Scripps Research Institute Molecular Screening Center, 2014).
Among all 1,100 compounds or so, about 250 (23%) were called active. A selection follows. A number with no mark means an inactive call. Cut-off read from the data, not from the text of the source: active = inhibition above about 25%; inactive = the rest.

Each compound was assayed against Tyrosyl-DNA phosphodiesterase 2 (Homo sapiens) (UniProt O95551) (assay: human TDP2 enzyme inhibitors, retest, confirmation, biochemical, epi absorbance, recombinant enzyme (AID 743263;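 note: 0% = vehicle with enzyme and 100% = no enzyme buffer only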)). Details: recombinant human TDP2, absorbance read-out; at 12.8 µM; stronger effect = higher value.
Sequence of Tyrosyl-DNA phosphodiesterase 2 (Homo sapiens) (O95551 whole entry, looked up): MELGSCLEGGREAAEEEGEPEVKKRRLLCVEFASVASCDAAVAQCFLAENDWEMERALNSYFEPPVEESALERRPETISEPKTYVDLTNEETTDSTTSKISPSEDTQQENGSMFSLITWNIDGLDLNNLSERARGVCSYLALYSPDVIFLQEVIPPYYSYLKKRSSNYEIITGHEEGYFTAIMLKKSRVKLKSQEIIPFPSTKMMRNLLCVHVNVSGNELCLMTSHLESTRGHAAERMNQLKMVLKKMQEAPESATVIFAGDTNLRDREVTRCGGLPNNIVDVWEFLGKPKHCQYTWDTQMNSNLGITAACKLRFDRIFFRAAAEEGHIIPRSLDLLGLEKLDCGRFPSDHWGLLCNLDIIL

Structure (SMILES) | inhibition
Cc1ccc(Cl)cc1NC(=O)CN1CCN(S(=O)(=O)N2CCOCC2)CC1 | -8.33%
CCOC(=O)c1ccc(Nc2cc3ccccc3c(=O)[nH]2)cc1 | 32.7% (active)
CCN(CC)CCCC(C)n1c2nc(=O)[nH]c(=O)c-2nc2cc(Cl)ccc21 (stereo unspecified) | 52.2% (active)
CCSc1nnc(SCC(=O)NNC(=O)c2ccccc2F)s1 | -14.1%
CCOC(=O)c1ccc(NC2Nc3cc(C)nn3S2)cc1 (stereo unspecified) | 7.05%
O=C(OCC(=O)N1CCN(c2ccccc2)CC1)c1ccc([N+](=O)[O-])s1 | 10.4%
Nc1ccc2nn(-c3ccc(Cl)cc3)nc2c1 | 1.36%
COc1ccc(-c2csc(Nc3ccc(O)cc3)n2)cc1 | 3.53%
Oc1ccc(N=Cc2sc3ccccc3c2Cl)cc1 | 71.6% (active)
COc1ccc(S(=O)(=O)/N=C2\C=C(NS(=O)(=O)c3ccccc3)C(=O)c3ccccc32)cc1 | 16.7%
O=C(NC1=CC(=O)c2ccccc2C1=O)c1ccccc1 | 60.1% (active)
Nc1nc(O)c(CC(=O)O)s1 | 4.54%
O=c1oc2ccccc2c(CNc2ccccc2)c1[N+](=O)[O-] | 11.7%
COc1cc(OC)cc(C(=O)OCC(=O)Nc2sccc2C(N)=O)c1 | -2.14%
O=C1Nc2ccc([N+](=O)[O-])cc2C1=Nc1cccc(CO)c1 | 28.1% (active)
Cc1nn(-c2ccccc2)c2c1C(c1ccc(F)cc1)C(C#N)=C(N)O2 (stereo unspecified) | -4.61%
CCOC(=O)N1CCC(c2cc(=O)n(-c3ccccc3)[nH]2)CC1 | 0.79%
O=C(COC(=O)Cc1c[nH]c2ccccc12)NCCc1ccccc1 | 4.15%
COC1=C(N2CCOCC2)C(=O)c2ccccc2C1=O | 30.9% (active)
Cc1ccc(S(=O)(=O)N2CCC(C(=O)NCCC3=CCCCC3)CC2)cc1C | -3.83%
CCN(CC)CCN1C(=O)C2C(C(=O)Nc3ccc(Br)cc3)C3C=CC2(O3)C1C(=O)NC1CCCCC1 (stereo unspecified) | -2.2%
Oc1c(C=Nc2cccc3nsnc23)ccc2ccccc12 | 41.4% (active)
Nn1cnnc1N/N=C/c1cc([N+](=O)[O-])c(Cl)cc1Cl | -5.21%
COCCN1C=C2C(=O)C(C)(OC(=O)C3CCCC3)C(=O)C=C2C=C1c1ccsc1 (stereo unspecified) | 12.3%
CN1c2ccc(C=O)c3c(C=O)ccc(c23)N(C)C1(C)C | 21%
Cc1cc(C)c(OCCN2CC(C)OC(C)C2)c(Br)c1 (stereo unspecified) | -5.14%
